{"source": "paper PMC4552634", "about": "“A New Set of Chemical Starting Points with Plasmodium falciparum Transmission-Blocking Potential for Antimalarial Drug Discovery” (PLoS ONE, 2015)", "note": "Hit rate of the full screen: of about 13,000 compounds, about 3,200 (25%) showed an effect of 50% or more. The list shows a part of the results."}
{"tested_on": "P. falciparum stage V gametocytes", "set-up": "BacTiter-Glo ATP luminescence viability of purified stage V gametocytes in 384-well plates, per cent inhibition versus DMSO", "conditions": "48 h, 5 µM; inhibitor", "units": {"% Inhibition": "%"}}
{"smiles": "Cc1nnc(N2C(=N)SC(=Cc3ccc(-c4ccc(OC(F)(F)F)cc4)o3)C2=O)s1", "note": "[TCMDC-124487]", "% Inhibition": 0.8925}
{"smiles": "O=C(NC1CCCCN(Cc2ccccc2O)C1)c1cccc(Cl)c1", "note": "(stereo not shown) [TCMDC-141745]", "% Inhibition": 70.72}
{"smiles": "CN1CCC(c2c[nH]c3ccc(NC(=O)Nc4ccc(-c5ccncc5)c(Cl)c4Cl)cc23)CC1", "note": "[TCMDC-139179]", "% Inhibition": -11.47}
{"smiles": "N#CC(c1cccc(Cl)c1)c1ccc2c(C(F)(F)F)cc(C(F)(F)F)nc2n1", "note": "(stereo not shown) [TCMDC-125544]", "% Inhibition": 14.86}
{"smiles": "Cc1cc(N(C)CCCN2CCCCC2)nc(Nc2ccc(Cl)cc2)n1", "note": "[TCMDC-137485]", "% Inhibition": 86.59}
{"smiles": "CC(C)(Oc1c(C2CCN(CCCCNC(=O)c3ccc(-c4ccc(Cl)cc4)cc3)CC2)ccc2c1CCCC2)C(N)=O", "note": "[TCMDC-134939]", "% Inhibition": -3.044}
{"smiles": "CCCNCc1ccc(-c2ccc(CNC3Cc4ccccc4C3)cc2)nc1", "note": "[TCMDC-141616]", "% Inhibition": 6.713}
{"smiles": "COc1ccc(-c2ccc(NC(=O)c3cccc(C#N)c3)cc2)cc1CN1CCNCC1", "note": "[TCMDC-132530]", "% Inhibition": -2.653}
{"smiles": "O=C(NC1CCN(CCN2CCc3ccccc3CC2)CC1)c1ccc(-c2ccc(C(F)(F)F)cc2)cc1", "note": "[TCMDC-138831]", "% Inhibition": -7.885}
{"smiles": "COc1ccc2nccc([C@@H](O)CN3CCC(NC(=O)/C=C/c4cccc(C)c4)CC3)c2c1", "note": "[TCMDC-141114]", "% Inhibition": -1.317}
{"smiles": "COc1ccc(NCCCNc2ccnc3ccccc23)cc1", "note": "[TCMDC-139253]", "% Inhibition": -97.14}
{"smiles": "O=C(NC1CCN(Cc2ccccc2O)C1)c1cccc(C(F)(F)F)c1", "note": "(stereo not shown) [TCMDC-141744]", "% Inhibition": -4.979}
{"smiles": "Cc1cccc2[nH]c(-c3cccc(-c4cccc(NC(=O)C(C)CN5CCN(C)CC5)c4)c3)nc12", "note": "(stereo not shown) [TCMDC-137150]", "% Inhibition": 88.37}
{"smiles": "Cc1cc(N2CCCC2)nc(Nc2ccc(NC(=O)C(C)C)cc2)n1", "note": "[TCMDC-124970]", "% Inhibition": -2.67}
{"smiles": "Cc1nnsc1C(=O)Nc1cccc(-c2ccc(-c3nc4ccccc4[nH]3)cc2)c1", "note": "[TCMDC-137083]", "% Inhibition": 11.59}
{"smiles": "CC(C)(C)c1ccc(CNC(=O)c2ccc(-c3nc4ccc(Cl)cc4[nH]3)cc2)cc1", "note": "[TCMDC-140442]", "% Inhibition": 5.243}
{"smiles": "c1ccn2c(-c3ncnc(NCc4ccc5c(c4)CCO5)n3)cnc2c1", "note": "[TCMDC-135175]", "% Inhibition": 28.7}
{"smiles": "COc1ccc(CNC(=O)NC2CCN(c3ccnc(Nc4ccc(F)cc4)n3)C2)cc1", "note": "(stereo not shown) [TCMDC-133592]", "% Inhibition": -44.87}
{"smiles": "CCCCCC(C)C(C)c1cc(O)c2c(c1)OC(C)(C)C=C2c1cc[n+]([O-])cc1", "note": "(stereo not shown) [TCMDC-131349]", "% Inhibition": -5.463}
{"smiles": "O=S(=O)(NC1CCCCN(Cc2ccccc2O)C1)c1ccc(C(F)(F)F)cc1", "note": "(stereo not shown) [TCMDC-141803]", "% Inhibition": -6.826}
{"smiles": "O=C(Cc1cnc[nH]1)Nc1ccc(-c2ccc(-c3nc4ccc(F)cc4[nH]3)cc2)cc1", "note": "[TCMDC-136781]", "% Inhibition": -5.638}
{"smiles": "OC1CCCN(Cc2cccc(-c3ccc(-c4nc5ccc(C(F)(F)F)cc5[nH]4)cc3)c2)C1", "note": "(stereo not shown) [TCMDC-133814]", "% Inhibition": -59.43}
{"smiles": "COc1ccc(NC(=O)C2c3ccccc3C(=O)N(C3CCCC3)C2c2cccs2)cc1", "note": "(stereo not shown) [TCMDC-125287]", "% Inhibition": 90.81}
{"smiles": "Cc1ccc(-c2nc(N3CCN(C(=O)c4ccco4)CC3)c3ccc(Cl)cc3n2)cc1", "note": "[TCMDC-124781]", "% Inhibition": 24.46}
{"smiles": "CN1CCN(c2ccc(Cl)cc2NC(=O)C2COc3ccccc3O2)CC1", "note": "(stereo not drawn) [TCMDC-124321]", "% Inhibition": 9.444}
{"smiles": "Cc1cc(N2CCN(CC3CCN(C)CC3)CC2)nc(Nc2ccc(Br)cc2)n1", "note": "[TCMDC-137016]", "% Inhibition": 54.5}
{"smiles": "O=c1cc(NCCCNCc2ccc(Cl)c(Cl)c2)[nH]c2cc(F)cc(F)c12", "note": "[TCMDC-139408]", "% Inhibition": -8.545}
{"smiles": "CNC(=O)c1ccc(/C=C/C(=O)N2CCc3ccc(-c4ccccc4)cc3C2c2cccc(C(F)(F)F)c2)cc1", "note": "(stereo not shown) [TCMDC-138253]", "% Inhibition": -22.09}
{"smiles": "c1cc(CN2CCN(c3ccncc3)CC2)cc(-c2cccc(-c3nc4ccccc4[nH]3)c2)c1", "note": "[TCMDC-132923]", "% Inhibition": 40.29}
{"smiles": "CCn1c(Cc2ccccc2)nnc1SCC(=O)N1c2ccccc2Sc2ccccc21", "note": "[TCMDC-124373]", "% Inhibition": -22.31}
{"smiles": "O=c1ccccn1CCCC1CCCCN1", "note": "(stereo not shown) [TCMDC-140731]", "% Inhibition": 9.489}
{"smiles": "Cc1[nH]n(-c2cccc(C(F)(F)F)c2)c(=O)c1-c1ccc(Cl)cc1", "note": "[TCMDC-124050]", "% Inhibition": 16.03}
{"smiles": "Cc1cc(-c2cccc(CNC3CCCC3)c2)ccc1S(=O)(=O)NCCN1CCCC1", "note": "[TCMDC-132279]", "% Inhibition": 103.9}
{"smiles": "O=C(Nc1ccc(-c2nc3ccc(NC(=O)c4ccc(Br)cc4)cc3[nH]2)cc1)c1ccc(Br)cc1", "note": "[TCMDC-124212]", "% Inhibition": -13.35}
{"smiles": "O=C(/C=C/c1cccc(Cl)c1)Nc1ccc2nc(CN3CCCC3)ccc2c1", "note": "[TCMDC-135628]", "% Inhibition": -49.28}
{"smiles": "COc1ccccc1CCNC(=O)c1cc(Br)cc(N2CCN(c3ccncc3)CC2)c1", "note": "[TCMDC-135148]", "% Inhibition": -33.58}
{"smiles": "CS(=O)(=O)NCCCNCc1ccc(-c2ccc(-c3nc4cc(F)ccc4[nH]3)cc2)cc1.O=C(O)C(F)(F)F", "note": "[TCMDC-133081]", "% Inhibition": -74.36}
{"smiles": "COc1ccc2nc(C)cc(Nc3ccc(Oc4ccc5ccccc5c4Cl)c(Cl)c3)c2c1", "note": "[TCMDC-124244]", "% Inhibition": 45.95}
{"smiles": "O=S(=O)(Nc1ccc(-c2ccc(CN3CCCC3)cc2)cc1)c1cccc2cccnc12", "note": "[TCMDC-136475]", "% Inhibition": 27.58}
{"smiles": "COc1cc2nc(NCCn3cccn3)nc(NCCc3ccccc3)c2cc1OC", "note": "[TCMDC-135472]", "% Inhibition": 50.26}
{"smiles": "Cc1cccc2[nH]c(-c3ccc(-c4cccc(NC(=O)c5cnccc5C(F)(F)F)c4)cc3)nc12", "note": "[TCMDC-137117]", "% Inhibition": -14.87}
{"smiles": "COc1cc(CCCOc2c(N)nc(N)nc2N)cc(OC)c1OC", "note": "[TCMDC-131361]", "% Inhibition": 8.778}
{"smiles": "CN1CCC(N(Cc2ccc(-c3ccc(C(F)(F)F)cc3)cc2)C(=O)Cn2cc(Cc3cnn(C)c3)c(=O)nc2SCc2cccc(F)c2F)CC1", "note": "[TCMDC-141337]", "% Inhibition": 106.7}
